Laboratory results: ChEMBL document CHEMBL4296182, “CO-ADD screening of NIH NCI Diversity Set V”
For part of these data: Measured potencies and affinities stand elsewhere.

Experiments:
[1] = system: Staphylococcus aureus; test: Antibacterial activity against Staphylococcus aureus MRSA ATCC 43300 (CO-ADD:GP_020); MIC in CAMBH media using NBS plates, by Resazurin F(560/590); assay type: functional; conditions: Concentration 20 uM, ASSAY_TEST Inhibition of Bacterial Growth, detection method Resazurin, Fluorescence (ex560/em590), MEDIA CAMHB, plate type 384well, CORNING #3640, time 18 hr
[2] = system: Acinetobacter baumannii; test: Antibacterial activity against Acinetobacter baumannii ATCC 19606 (CO-ADD:GN_034); MIC in CAMBH media using NBS plates, by Resazurin F(560/590); assay type: functional; conditions: Concentration 20 uM, ASSAY_TEST Inhibition of Bacterial Growth, detection method Resazurin, Fluorescence (ex560/em590), MEDIA CAMHB, plate type 384well, CORNING #3640, time 18 hr
[3] = system: Escherichia coli; test: Antibacterial activity against Escherichia coli ATCC 25922 (CO-ADD:GN_001); MIC in CAMBH media using NBS plates, by Resazurin F(560/590); assay type: functional; conditions: Concentration 20 uM, ASSAY_TEST Inhibition of Bacterial Growth, detection method Resazurin, Fluorescence (ex560/em590), MEDIA CAMHB, plate type 384well, CORNING #3640, time 18 hr
[4] = system: Klebsiella pneumoniae; conditions: Concentration 20 uM; ASSAY_TEST Inhibition of Bacterial Growth; detection method Absorption (OD600); MEDIA CAMHB; plate type 384well; NBS; CORNING #3640; time 18 hr
[5] = system: Candida albicans; conditions: 20 µM
[6] = system: Cryptococcus neoformans; conditions: Concentration 20 uM; ASSAY_TEST Inhibition of Fungal Growth; detection method Resazurin; Absorption (OD600-OD570); plate type 384well; NBS; CORNING #3640

Row | SMILES | Inhibition [1] [%] | Inhibition [2] [%] | Inhibition [3] [%] | Inhibition [4] [%] | Inhibition [5] [%] | Inhibition [6] [%]
1 | Cc1n[nH]c2nc(N)nn2c1=O | -4.36 | -0.91 | 10.78 | -2.02 | -3.85 | -10.19
2 | Cc1nnc(Cc2ccccc2)c2[nH]nc(C)c12 | 16.17 | 11.32 | 1.75 | 14.15 | 5.79 | -4.44
3 | NC(=O)c1ccc(Cl)c2ccccc12 | 11.2 | -9.07 | 13.67 | 7.47 | 6.64 | -4.82
4 | Cc1cc(O)c2c(C)ccc(C)c2n1 | 0.21 | 1.08 | 3.82 | 5.25 | 0.13 | -9.44
5 | CCOC(=O)Nc1ccc2nc(Sc3ccc(Cl)cc3)sc2c1 | 12.84 | 1.81 | -1.5 | 17.17 | 10.2 | -3.93
6 | CN1CCC(=C(c2ccc(Cl)cc2)c2ccccn2)CC1.O=C(O)/C=C\C(=O)O [CYCLIRAMINE MALEATE] | 6.43 | -10.18 | 9.66 | 13.03 | 1.65 | -5.61
7 | O=C1CSC(=S)N1/N=C/c1c[nH]c2ccc(Br)cc12 | -3.88 | 11.83 | 4.81 | 26.71 | 19.6 | -14.16
8 | O=C(/C=C/c1ccccc1Cl)c1ccc(O)cc1 | 3.85 | 0.76 | -16.06 | 19.85 | 14.7 | 8.89
9 | C#CCSc1nnnn1-c1ccc(Br)c(C)c1 | 21.42 | 5.77 | 6.7 | 10.23 | 1.42 | -16.38
10 | CC(=O)C1C=CC(C)(C(=O)O)C2C=C(C)C(=O)C(C)(O)C12 (centres undefined) | 4.72 | 16.27 | 8.25 | 21.21 | 1.75 | -4.78
11 | Cc1cc(C)n(C(=N)NC(=O)c2ccc([N+](=O)[O-])cc2)n1 | 1.83 | 1.39 | -7.33 | 8.27 | 3.88 | 44.63
12 | Cc1ccc(NC(=S)NC(=O)c2ccccc2)cc1NC(=S)NC(=O)c1ccccc1 | 23.47 | -11.72 | 7.94 | 3.93 | -0.27 | 1.39
13 | CC(=O)Nc1cccc(NC(C)=O)n1 | 23.71 | -5.95 | 17.6 | 13.05 | -2.4 | -1.6
14 | CC1=NN(c2ccccc2)C(=O)C1/N=N/c1ccc(S(N)(=O)=O)cc1 (centres undefined) | -7.63 | 9.06 | 7.33 | 5.84 | 11.2 | -4.3
15 | CC(C)(C(N)=O)c1ccccc1 | 17.59 | -10.23 | 13.36 | 17.26 | -1.04 | -2.3
16 | CC(=O)O[C@H]1CC[C@@]2(C)[C@@H](CC[C@@H]3[C@@H]2CC(=O)[C@@]2(C)[C@H]3C[C@@H]3CC(C)=CC(=O)[C@@H]32)C1 | 25.43 | -5.19 | 14.73 | 18.64 | 2.5 | -9.27
17 | COc1cc(NC(=O)c2cc3ccccc3cc2O)c(OC)cc1Cl | 15.9 | 4.67 | -1.76 | 8.39 | 2.82 | -1.31
18 | Oc1cc(-c2nn[nH]n2)nc(O)n1 | 15.18 | -5.46 | 13.37 | 14.33 | 1.84 | 0.69
19 | Cc1nnsc1C(=O)NCc1c(F)cccc1Cl | -1.87 | -1.01 | -7.07 | 6.44 | -0.57 | -9.18
20 | CCN(CC)CCNC(=O)c1ccc(NCN2C(=O)NC(c3ccccc3)(c3ccccc3)C2=O)cc1 | 12.78 | -11.12 | 11.42 | 8.03 | 1.74 | -3.88
21 | O=C1COc2cccnc2N1 | 8.1 | -14.05 | 0.48 | 27.65 | 4.29 | -2.63
22 | C=C(C)C(=O)Nc1ccc(NC(C)C)cc1 | 12 | 5.36 | 6.32 | 8.48 | 4.24 | -6.96
23 | CCSc1ncc(CO)c(N)n1 | 4.68 | -13.15 | 2.64 | 10.1 | 0.06 | 1.67
24 | COc1ccc(-c2cc3ccccc3[nH]2)cc1 | 28.13 | -0.84 | 12.2 | 0.29 | -0.93 | -13.44
25 | CCC(C)NC(=O)c1cccc(C)c1 (centres undefined) | 27.07 | -10.03 | 12.99 | 13.06 | 3.19 | -7.62

Row | SMILES | Inhibition [1] [%] | Inhibition [2] [%] | Inhibition [3] [%] | Inhibition [4] [%] | Inhibition [5] [%] | Inhibition [6] [%]
26 | Sc1nccn1-c1c(Cl)cccc1Cl | 10.46 | 12.03 | 0.7 | 7.58 | 4.08 | -8.98
27 | NC(=O)NC1NC(=O)NC1=O (centres undefined) [ALLANTOIN] | 12.16 | -7.41 | 9.38 | 18.45 | 2.26 | -7.8
28 | COc1ccccc1/C=C(\C#N)C(=O)O | 12.51 | 1.75 | 5.31 | 6.46 | 6.96 | -7.1
29 | CC1(C)OC2CC(=O)OCC23C1CC(=O)C1(C)C3CCC2(C)C(c3ccoc3)OC(=O)C3OC321 (centres undefined) | 21.22 | -6.97 | 8.41 | 8.88 | 0.13 | -7.86
30 | Nc1ccccc1-c1nc2cnccc2[nH]1 | 12.51 | -12.24 | 9.24 | 2.75 | -2.69 | -6.41
31 | CCC(C)Oc1nc2c(c(=O)n(C)c(=O)n2C)n1C (centres undefined) | -1.77 | -5.34 | 12.06 | 2.01 | 1.02 | -11.56
32 | CC(=O)NCC1(O)CCCC(C)C1 (centres undefined) | 7.69 | -13.88 | 5.11 | 9.82 | 1.28 | -5.78
33 | C(=C\CSc1ccccn1)/CSc1ccccn1 | 10.81 | -13.92 | 9.4 | 8.71 | 2.49 | -12.06
34 | CCOC(=O)CCC1(C(=O)OC)C(=O)CCCCC/C=C/1C(=O)OC (centres undefined) | 9.69 | 9.62 | -17.88 | 8.19 | 7.46 | 18.91
35 | CCC(C)c1c(N)n(S(=O)(=O)c2ccc(C)cc2)oc1=O (centres undefined) | 12.19 | -9.07 | 9 | 8.85 | 1.8 | -2.18
36 | CCOC(=O)c1c(N)ssc1=S | 5.44 | 2.94 | -3.33 | 23.27 | 10.5 | -3.18
37 | CSc1cccc(NC(=O)Nc2nc3c(C)cccc3s2)c1 | -3.9 | 2.69 | 8.83 | 7.86 | -0.92 | -2.59
38 | Clc1ccc(-c2c(C3=NCCCN3)nnn2-c2ccc(Cl)cc2)cc1 | 10.56 | -3.66 | 11.37 | 18 | 1.4 | -5.35
39 | COc1cc(C(=O)C(=O)c2cc(OC)c(O)c(OC)c2)cc(OC)c1O | 3.22 | 7.73 | -5.19 | 5.73 | 3.18 | 0.06
40 | O=C1c2ccccc2C(=O)c2c1cccc2-n1nnc2ccccc21 | 8.87 | -5.95 | 13.14 | 0.02 | 0.12 | -17.13
41 | C[C@]12CC[C@@H]3c4ccc(OCC(=O)O)cc4CC[C@H]3[C@@H]1CCC2=O | 9.17 | -16.81 | 9.71 | 8.63 | 3.7 | -16.24
42 | c1coc(CNc2[nH]cnc3nncc2-3)c1 | 12.65 | -12.11 | 11.54 | 7.55 | 0.96 | -6.46
43 | Cc1nc(N)nc(O)c1CCCNc1ccc(CCC2(CCl)OCCO2)cc1 | 17.48 | 2.84 | 11.06 | 8.53 | 1.57 | 3.7
44 | COC(=O)C1=C(C(=O)OC)[C@@H]2CCC[C@H]1[C@H]1[C@@H]2N=NN1c1ccccc1 | 22.18 | -12.99 | 6.51 | 9.18 | 2.48 | 8.73
45 | COc1cccc2c1C(CO)N1C(C#N)C3CC(C(=O)O)C(C1C2)N3C (centres undefined) | 14.9 | -10.77 | -1.99 | 21.32 | 4.33 | -4.3
46 | CC1CN(CCN2CC(C)N(C=O)CC2C)C(C)CN1C=O (centres undefined) | -7.66 | -6.52 | -13.71 | 5.89 | 1.99 | 25.73
47 | Cc1ccc(Nc2nnc(S)s2)cc1F | -5.24 | -6.73 | 5.51 | 11.86 | 12.1 | 17.67
48 | CC1(C)N=C(N)N=C(NCCCOc2ccc([N+](=O)[O-])cc2)N1.CCS(=O)(=O)O | 25.11 | -9.38 | 11.82 | 18.17 | -1.81 | -10.08
49 | O=C(Nc1ccc2ccccc2c1)c1cccc(F)c1 | -15.53 | -12.84 | 8.09 | 2.58 | 9.01 | -2.23
